A selection: hits, their analogues and other compounds. The true share with any hit is near 2.7%.
RXFP1 antagonist: RXFP1 (human) relaxin receptor antagonism; Q9HBX9; HEK293-RXFP1, relaxin-stimulated cAMP HTRF, 30 min; stronger effect = lower value; activity change, negative = inhibition, % at 57.5 µM; actives 0.59% (n = 350,000); AID 1259400;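 active means activity change of -60% or lower, but not beyond a set lower limit; inconclusive means change between -60% and -40%, or beyond the set limit; inactive means change above -40%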
gsp antag: antagonists of gsp mutant (McCune-Albright syndrome); gsp-mutant cells, cAMP HTRF, 30 min; Potency, µM (highest dose often 76.9 µM), usual class: inhibitors; actives 0.4% (n = 340,000); AID 624288; calls by dose curve; cell line not stated here;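 further: intracellular cAMP measured with PDE inhibitor Ro 20-1724 present during compound exposure; nearly all actives have a fitted effect of over 65% in size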
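HTRF cAMP read-out (cAMP-d2 plus anti-cAMP antibody-K in lysis buffer, 30 min RT). Before lysis, cells are exposed to compounds with […] for 30 min at 37C in DPBS containing Ca/Mg, BSA and Tween 20.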
pAkt inh: inhibitors of Akt phosphorylation; activity change, % for hits at 50 µM; actives 0.32% (n = 360,000); Neuro2A IGF-stimulated pAkt S473 HTRF, 20 min; stronger effect = lower value; in the data active means activity change below about -80%; inconclusive means mostly about -51% to -80%
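Neuro2A cells (4,500/well, DMEM with 0.5% FBS) were treated with compound at a single 50 µM final concentration, stimulated with 6 nM IGF for 20 min at 37 °C, and lysed. Phospho-Akt Ser473 was read by HTRF as 665/615 ratio ×10^4.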
gsp agonist: activates gsp, the McCune-Albright syndrome mutation. Potency, µM (series often up to 76.9 µM), hits mostly activators. actives 0.13% (n = 340,000). gsp mutant cells, cAMP HTRF, 30 min; active means well fitted activation curve with a large enough effect; inconclusive means small, poorly fitted or top-dose-only effect, or another doubt; inactive means no such curve, though single readings can be large or run the other way; cell line not stated here;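 further: phosphodiesterase inhibitor Ro 20-1724 added with compounds to block cAMP breakdown; nearly all actives have a fitted effect of over 60% in size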
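Cells in DMEM/10% FBS with G418 were pretreated with compounds in DMSO plus […] (300 uM stock) for 30 min at 37C. cAMP was measured by HTRF (cAMP-d2 plus anti-cAMP antibody-K) after 30 min at room temperature.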
RXFP1 ag: RXFP1 (human) receptor agonism. HEK293T-RXFP1 cAMP TR-FRET, 30 min; response scale: percent of porcine relaxin response, buffer zero. Potency, µM (top dose mostly 57.5 µM), hits mostly activators. actives 0.3% (n = 370,000); active means well fitted activation curve with a large enough effect; inconclusive means small, poorly fitted or top-dose-only effect; further: nearly all actives have a fitted effect of over 60% in size
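HEK293T cells stably expressing RXFP1 were pretreated with the PDE4 inhibitor Ro 20174, exposed to compounds for 30 min at 37C, lysed, and cAMP was read by TR-FRET. Data normalized to buffer (basal) and 29 nM porcine relaxin (100%).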
ClpP mod: qHTS Assay for Activators of ClpP; ATP-dependent Clp protease proteolytic subunit (Bacillus subtilis (strain 168)), P80244; purified B. subtilis ClpP, FRET peptide cleavage, 20 min; Potency, µM (highest dose often 57.5 µM); actives 1.9% (n = 340,000); AID 651965, 2013; active means well fitted falling curve with a large enough effect; inconclusive means small, poorly fitted or top-dose-only effect; inactive means no such curve, though single readings can be large or run the other way; further: the source files actives as falling curves though it sought activators and does not explain the sign; nearly all actives have a fitted effect of over 65% in size
Target sequence (P80244 whole entry, looked up): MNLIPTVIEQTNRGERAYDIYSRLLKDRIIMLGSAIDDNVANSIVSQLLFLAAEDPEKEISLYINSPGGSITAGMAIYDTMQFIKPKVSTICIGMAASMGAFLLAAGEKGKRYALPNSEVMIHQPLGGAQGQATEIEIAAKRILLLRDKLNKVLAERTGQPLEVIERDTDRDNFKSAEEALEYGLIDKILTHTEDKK
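Purified B. subtilis ClpP, 10 microg/mL final in Tris/HCl pH8 with KCl, BSA, glycerol and Tween-20, cleaved an Abz/nitrotyrosine-quenched decapeptide. Fluorescence (ex 320, em 430) was read at 0 and 20 min at room temperature. Delta was normalized to 5.8 microM ADEP and DMSO/no-enzyme controls.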
Hits are given with their value; 0 = inactive; ? = inconclusive; - = not tested or not shown; ! = a repeat was not active; [ ] = remark or other dose.

SMILES | RXFP1 antagonist | gsp antag | pAkt inh | gsp agonist | RXFP1 ag | ClpP mod
COc1ccc(CCC(=O)N2c3ccccc3N=C(c3ccc4c(c3)OCO4)C2C(=O)NCc2ccccc2)cc1 (stereo not given) | - | - | 0 | - | - | 32µM
CCCN1CNc2c(c(=O)[nH]c(=S)n2CCc2c(C)cccc2C)C1 | - | - | - | - | - | 0
CC[N+](CC)(CC)c1ccc(/C=C/c2ccc3ccccc3n2)cc1 | - | - | - | - | - | 0
COc1cc(-c2cc(OC)c3c(C)oc(C)c3c(=O)c2)ccc1OC(=O)c1ccccc1C | -65 | - | - | - | 0 | 0
COc1ccccc1N(CC(=O)Nc1ccc2c(c1)OCCO2)S(C)(=O)=O | 0 | 0 | 0 | 0 | 0 | 0
O=C1c2ccccc2NC(c2ccc(O)cc2)N1Cc1ccco1 (stereo not given) | 0 | 0 | 0 | 0 | 0 | 32µM!
CCOC(=O)C1=CCC2C(=O)N(C)C(=O)C12 (stereo not given) | - | - | 0 | - | - | 0
CC1(C(=O)NCc2cccs2)Cc2c(-c3ccc(C(N)=O)cc3)ccnc2O1 (stereo not given) | - | - | 0 | - | - | 0
c1ccc(Cn2nnc3c(N4CCOCC4)ncnc32)cc1 | - | 0 | 0 | 0 | 0 | 0
CCSc1nnc(SCC(=O)Nc2cc(C)on2)s1 | 0 | 0 | 0 | 0 | - | 0
Cc1ccccc1-c1nn2c(=O)cc(CN3CCN(C(=O)/C=C/c4ccccc4)CC3)nc2s1 | - | - | - | - | 0 | 0
CCCc1nnc(NC(=O)c2nc(S(=O)(=O)Cc3ccc(C)cc3)ncc2Cl)s1 | 0 | 28µM | 0 | 0 | 0 | 0
O=C(Cn1nc2c(cc1=O)CCCC2)NCc1ccc(Cl)cc1 | 0 | - | - | - | 0 | 0
CCCCS(=O)(=O)CC(O)CSc1nc(-c2ccc(C)cc2)cc(-c2ccccc2)c1C#N (stereo not given) | - | - | - | - | 0 | 3.5µM
COc1ccc(NS(=O)(=O)c2cccc(C(=O)NCC(c3ccco3)N3CCCCC3)c2)cc1 (stereo not given) | -73 | 0 | 0 | 0[15.4 µM] | 0 | -
COc1ccc(C2c3c(oc4ccccc4c3=O)C(=O)N2c2nc(C)c(C)s2)cc1 (stereo not given) | 0 | - | - | - | 0 | 0
O=C(c1ccc(Cl)c(S(=O)(=O)N2CCOCC2)c1)N1CCOCC1 | 0 | 0 | 0 | 0[15.4 µM] | 0 | 32µM
CCCS(=O)(=O)NC(=O)C1(C)CCN(C(=O)c2ccc(C(F)(F)F)cc2)C1 (stereo not given) | - | - | - | - | - | 0
Cn1nc(C(F)(F)F)c(C#N)c1N1CCN(c2ccccc2)CC1 | 0 | 0 | - | 0 | 0 | 0
CCCCOc1ccccc1Cn1c(=O)oc2ccccc21 | 0 | 0 | -112% | 0 | 0 | 0
O=C(c1ccc(CSc2nc3ccncc3[nH]2)cc1)N1CCN(c2cccc(Cl)c2)CC1 | 0 | 35µM | 0 | ? | 0 | 0
CCCCNS(=O)(=O)c1ccc(OC)c2ncccc12 | 0 | 0 | 0 | 0 | 0 | 28µM
CCc1cccc2c(CCO)c[nH]c12 | 0 | - | - | - | - | -
COc1cc2cc(CN(C(=O)NC3CCCCC3)C3CCCC3)c(=O)[nH]c2cc1OC | 0 | 0 | 0 | 0 | 0 | 25µM
COc1ccc(N2CCN(Cc3cc(=O)c(OCC(=O)Nc4ccccc4)co3)CC2)cc1 | 0 | 0 | 0 | 0[15.4 µM] | 0 | 0
SMILES | RXFP1 antagonist | gsp antag | pAkt inh | gsp agonist | RXFP1 ag | ClpP mod
COC(=O)c1ccccc1NC(=O)c1ccc2c(c1)CCN2S(C)(=O)=O | 0 | - | - | - | 0 | 0
Cc1ccc2cc(C(c3nnnn3C3CCCC3)N3CCOCC3)c(=O)[nH]c2c1C (stereo not given) | 0 | 0 | 0 | 0 | 0 | ?
CNC(=S)N/N=C/c1cc(Br)cc(Br)c1O | 0 | 0 | 0 | 0 | 0 | 0
O=C(Nc1ccc(S(=O)(=O)N2CCCCC2)cc1)c1ccncc1 | 0 | 0 | 0 | 0 | 0 | 0
Nc1c(C(=O)OCC2CCCO2)c2nc3ccccc3nc2n1C1CCCCC1 (stereo not given) | 0 | 0 | 0 | 0 | 0 | 14.1µM
Cc1cc2ccc3ccccc3c2cc1CN(C)C | -107.1 | 0 | 0 | 0[15.4 µM] | 0 | -
CCN(CC)CCCNC(=O)c1c2c(nc3ccccc13)C(=O)N(C1CCCCC1)C2 | 0 | - | - | - | 0 | 14µM

Screening results: PubChem, National Center for Advancing Translational Sciences (NCATS)
